Screening data as filed in PubChem BioAssay.
An excerpt weighted towards active compounds, which were near 21% of everything screened.
NS1 inh: qHTS Assay for Inhibitors of Influenza NS1 Protein Function | Potency, µM (top dose mostly 46.1 µM), for inactives: top-dose activity, positive = more growth | 270,000 tested, 0.4% active; calls by dose curve; further: potency means the concentration at half of the fitted maximal effect; actives are rising curves; nearly all actives have a fitted effect of over 50% in size
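Read-out: OD600 growth recovery of NS1-expressing budding yeast. Cells grown overnight at 30C in -URA glucose medium, washed, resuspended and diluted 1:100 in 2% galactose assay medium, pH 6.0. Same strain lacking NS1 served as positive control.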
Shiga toxin inh: A qHTS for Small Molecule Inhibitors of Shiga Toxin; Vero cells, Shiga toxin protein synthesis inhibition reporter; inhibition, % at 38.7 µM; AID 2315, 2010; 290,000 tested, 9.2% active; in the data active means inhibition mostly above about 28%, no sharp cut-off; inactive means mostly below about 43%; further: 0% is about no effect
Giardia FBPA inh: qHTS Assay for Inhibitors of Fructose-1,6-bisphosphate Aldolase from Giardia Lamblia | AID 2451, 2010 | purified Giardia FBPA | 290,000 tested, 0.71% active | Potency, µM (doses to about 59.6 µM), for the others: top-dose activity, negative = inhibition, hits mostly inhibitors; further: potency means the concentration at half of the fitted maximal effect; on the % scale 0 is the no-effect control and ±100 the full control effect; nearly all actives have a fitted effect of over 55% in size
Target sequence (A8B2U2 whole entry, looked up): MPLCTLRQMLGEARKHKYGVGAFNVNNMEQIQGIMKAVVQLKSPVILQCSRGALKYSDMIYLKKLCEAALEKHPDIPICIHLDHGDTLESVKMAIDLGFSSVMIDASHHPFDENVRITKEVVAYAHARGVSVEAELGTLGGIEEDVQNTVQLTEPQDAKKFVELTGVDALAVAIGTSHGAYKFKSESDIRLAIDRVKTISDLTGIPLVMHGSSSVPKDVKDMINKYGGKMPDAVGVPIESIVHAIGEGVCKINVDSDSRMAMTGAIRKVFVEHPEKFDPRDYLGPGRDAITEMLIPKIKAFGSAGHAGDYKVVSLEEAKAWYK
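Giardia FBPA (40 nM reagent) was preincubated 10 min at RT with compound (up to 57.5 uM final), then substrate plus GAPDH/TPI/NAD/arsenate coupling system with diaphorase/resazurin was added; resorufin fluorescence (525/598 nm) was read after 20 min.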
CHX counter: Cycloheximide Counterscreen for Small Molecule Inhibitors of Shiga Toxin. AID 2314, 2010. cell reporter, cycloheximide protein synthesis inhibition counterscreen. max response, %. 300,000 tested, 12% active; in the data active means max response mostly above about 13%, no sharp cut-off; inactive means mostly below about 14%; further: read at 38.3 µM for the half of the compounds with a filed dose; 0% is about no effect
Pf growth 48h: Primary qHTS for delayed death inhibitors of the malarial parasite plastid, 48 hour incubation. P. falciparum luciferase growth in erythrocytes, 48 h. Potency, µM (top dose mostly 28.7 µM), without a hit: top-dose activity change, negative = inhibition, most hits filed as inhibitors. 310,000 tested, 5.9% active; further: potency means the concentration at half of the fitted maximal effect; on the % scale 0 is the no-effect control and ±100 the full control effect
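Cell-based growth assay: transgenic P. falciparum expressing firefly luciferase, cultured in red cells within RPMI 1640 containing 0.5% w/v Albumax, 24 mM bicarbonate and gentamycin. A drop in luciferase activity indicates inhibition.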
Pf growth 96h: Primary qHTS for delayed death inhibitors of the malarial parasite plastid, 96 hour incubation | P. falciparum luciferase reporter growth, 96 h | Potency, µM (series often up to 28.7 µM), for the others: at the top dose activity change, negative = inhibition, usual class: inhibitors | 320,000 tested, 6.9% active | AID 504834, 2011; further: potency means the concentration at half of the fitted maximal effect; on the % scale 0 is the no-effect control and ±100 the full control effect
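Plates of compound plus infected erythrocytes (2% hematocrit, 0.05% parasitemia final) incubate 96 hours, 37 C, 5% CO2. Detection reagent added; reduced luminescence from the parasites' luciferase reporter flags inhibition.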
An asterisk follows results filed as active; ? = inconclusive; nt = not tested or not shown. Unless noted, the call rests on the fitted dose curve; in most records, active means well fitted curve in the direction sought with a large enough effect; inconclusive means small, poorly fitted or top-dose-only effect, or another doubt; inactive means no such curve, though single readings can be large; an effect the other way counts as inactive or inconclusive.

SMILES | NS1 inh | Shiga toxin inh | Giardia FBPA inh | CHX counter | Pf growth 48h | Pf growth 96h
O=C(Nc1nc2ccccc2[nH]1)C1CC1 | nt | 44.6 | -2.4% | 22.6* | 83.2% | 100.5%
O=C(COC(=O)c1cccc([N+](=O)[O-])c1)c1ccc2c(c1)OCO2 | nt | nt | nt | nt | 100.1% | 53.5%
C(=N\Nc1nc2ccccc2[nH]1)/c1ccc2c(c1)OCCO2 | -31.9% | 35.9 | -0.6% | 28.2* | ? | ?
Brc1ccc(-c2nnc3ccc(N4CCN(c5ccccc5)CC4)nn23)cc1 | -13.4% | 0.8 | -13.7% | -1.3 | ? | 11.7µM*
CCC1=C(OC(=O)N(CC)CC)N2C(=O)OC(=NCC3CC3)[C@]2(Cc2ccccc2)[C@H]2C1=CC[C@H]1C(=O)N(CC)C(=O)[C@H]12 | -5.5% | 1.7 | -3.4% | -4.8 | 7.38µM* | 13.1µM*
CCO[C@H]1OC(C(=O)N2CCN(Cc3ccc4c(c3)OCO4)CC2)=C[C@@H](C2CC2)[C@@H]1CCCO | -4.5% | -2.4 | 7.3% | -0.5 | ? | 7.38µM*
O=C(NCC1CCCO1)c1ccc(-c2ccccc2Cl)o1 (stereo unspecified) | nt | nt | nt | nt | 130.3% | 89.2%
Cc1ccc2c(c1)sc1ncc(NC(=O)c3ccc(F)cc3)c(=O)n12 | nt | 39.1 | 2.2% | 12.3 | 25.2% | 175.7%
CCN(CC(=O)NC1CCS(=O)(=O)C1)c1ccc([N+](=O)[O-])cc1C#N (stereo unspecified) | nt | nt | nt | nt | -4.4% | ?
O=C1Cc2cc(S(=O)(=O)Nc3cccc([N+](=O)[O-])c3)cc3c2N1CCC3 | 28.2% | -15.0 | 3.1% | 0.6 | -15.7% | 6.57µM*
O=C(c1ccco1)N1CCC2(CC1)CCN(c1cccc(-c3ccccc3)c1)CC2 | nt | nt | 1.1% | nt | nt | nt
Cc1cc(C)c(S(=O)(=O)Nc2ncn[nH]2)c(C)c1 | 1.9% | -4.5 | nt | 1.6 | 4.1% | -2.2%
C/C(=C\C(=O)c1ccccc1)NNc1nc2ccccc2s1 | 27.2% | 110.2* | 0.8% | 43.5* | 25.3% | 21.5%
COc1ccc(CCNC(=O)COC(=O)C2CC2C)cc1OC (stereo unspecified) | nt | nt | nt | nt | 4.4% | 17.0%
CCC1CN(C(=O)Nc2ccc(C)cc2)c2cc(C)ccc2O1 (stereo unspecified) | -39.9% | 21.2 | 2.6% | 12.0* | ? | 1.4%
CCc1nnc(NS(=O)(=O)c2ccc(NS(=O)(=O)c3ccc(NC(C)=O)cc3)cc2)s1 | 10.6% | -11.5 | 16.3% | -1.6 | nt | 29.4%
CO[C@H]1C[C@@H]2CC[C@@H](C)[C@@](O)(O2)C(=O)C(=O)N2CCCC[C@H]2C(=O)O[C@H]([C@H](C)C[C@@H]2CC[C@@H](OCCO)[C@H](OC)C2)CC(=O)[C@H](C)/C=C(\C)[C@@H](O)[C@@H](OC)C(=O)[C@H](C)C[C@H](C)/C=C/C=C/C=C/1C | nt | nt | nt | nt | 1.51µM* | 2.13µM*
Cc1cc(OC(C)C(N)=O)nc(-c2ccccc2)n1 (stereo unspecified) | nt | 13.0 | 3.1% | 5.1 | 14.7µM* | 10.0%
c1ccc(N2CCN(c3nc(NCc4ccco4)c4ccccc4n3)CC2)cc1 | 4.6% | 26.5 | -28.2% | 9.6 | 2.33µM* | 2.33µM*
O=C(NC(Cc1ccccc1)C(=O)N1CCN(c2ccccc2O)CC1)c1ccccc1 (stereo unspecified) | nt | nt | nt | nt | 8.28µM* | 6.57µM*
CCCC(=O)Nc1c(C)n[nH]c1C | 2.5% | 0.4 | 10.6% | -3.7 | 1.4% | 0.586µM*
Cc1cccc(CCNC(=O)COc2cc(=O)n(C)c3ccccc23)c1 | nt | 2.3 | -5.6% | -7.4 | -11.4% | 10.4µM*
CC1=CC(C)(C)N(C(=O)CNC2CCCCC2)c2cc(C)ccc21 | -2.6% | -12.0 | ? | 5.7 | 9.28µM* | ?
COc1cccc(CN2CC(C(=O)NCC3CCOCC3)CCC2=O)c1 (stereo unspecified) | 5.3% | 3.2 | 8.0% | 0.9 | 10.6% | ?
CCOC(=O)C1CCN(S(=O)(=O)c2cccc(-c3cn4cc(Cl)ccc4n3)c2)CC1 | 2.4% | 14.1 | -0.5% | 7.4 | ? | nt
SMILES | NS1 inh | Shiga toxin inh | Giardia FBPA inh | CHX counter | Pf growth 48h | Pf growth 96h
CCN(CC)S(=O)(=O)c1ccc(C(=O)NCCCN=C2NS(=O)(=O)c3ccccc32)cc1 | 1.2% | -8.8 | 8.4% | -1.4 | ? | 8.28µM*
CSc1ccccc1OCc1cc(C(=O)N(C)C2CCCc3ccccc32)no1 (stereo unspecified) | 13.5% | 50.4* | nt | 34.9 | ? | 19.6%
COc1cc(NC(=O)C2CCCC2)c(OC)cc1Cl | -11.5% | -18.1 | 4.8% | -1.9 | nt | 9.28µM*
Cc1cccc(N2CCN(C(=O)CCC(=O)N3CC(C)Oc4ccc(C)cc43)CC2C)c1 (stereo unspecified) | 12.7% | 4.4 | -2.9% | -2.1 | 13.1µM* | -0.5%
O=C(CCN1C(=O)/C(=C/c2ccccc2Cl)SC1=S)N1CCOCC1 | ? | 1.3 | -0.1% | 11.4 | 13.1µM* | ?
COc1cc(C(=O)Nc2nnc(S(=O)(=O)N3CCCCCC3)s2)cc(OC)c1OC | 29.7% | 10.6 | 13.8% | -0.5 | 11.7% | -24.9%
COc1ccc(NC(=O)Nc2cccnc2)cc1 | nt | 43.7* | -1.8% | 22.7* | 117.6% | ?
O=C(c1ccco1)N1CCC[C@@]2(CCN(C(c3ccccc3)c3ccccc3)C2)C1 | nt | nt | -8.7% | nt | nt | nt
O=C(NC1CCCCCC1)C1c2ccccc2C(=O)N1Cc1ccco1 (stereo unspecified) | -5.0% | -4.7 | 5.4% | -1.5 | 0.3% | 1.04µM*
Cn1nccc1-c1cc(Cl)cc(Cl)c1O | -8.7% | 11.0 | -14.2% | 0.5 | 8.4% | 1.8%
COC(=O)C(NC(=O)CCc1nnc2ccc(N3CCCCC3)nn12)C(C)C (stereo unspecified) | -9.4% | -4.7 | 19.1% | -2.1 | 39.8% | -9.1%
O=C(O)C1CCN(C(=O)CCN2C(=O)S/C(=C\c3ccccc3)C2=O)CC1 | -11.6% | -4.6 | -7.1% | 14.0 | 11.0% | 9.3%
Cc1ccc(NC(=O)NCCCN2CCCC2=O)cc1 | 0.8% | 30.3 | 3.1% | 14.4* | nt | -21.3%
CC1Cc2ccccc2N1C(=O)c1ccc2nccnc2c1 (stereo unspecified) | 1.5% | -17.0 | nt | 1.5 | 2.1% | ?
COc1ccc(N2CCN(S(=O)(=O)c3cccc4cccnc34)CC2)cc1 | -4.7% | 28.5 | 0.9% | 0.2 | nt | -37.6%
O=C(O)CN1C(=O)/C(=C/c2ccc(N3CCCCC3)o2)SC1=S | ? | -4.9 | ? | -1.3 | -13.2% | -8.6%
COc1ccc(NC(=O)COC(=O)C2CC(=O)N(c3ccc(C)cc3)C2)cc1 (stereo unspecified) | -7.5% | -6.9 | 8.9% | 2.7 | 32.6% | ?
CSCC[C@H](NC(=O)c1cc([N+](=O)[O-])ccc1Cl)c1nc2ccccc2[nH]1 | 1.5% | 13.2 | 3.8% | 1.7 | 11.7µM* | 14.7µM*
COc1ccc(-c2nc(Cn3c(SCc4ccc(C)cc4)nc4ccncc43)c(C)o2)cc1OC | 9.7% | 100.7* | 14.7% | 48.2* | nt | ?
